Screening data as filed in PubChem.
This is a sample that favours compounds with a hit; in the whole collection about 0.3% have one here.
NPYLR7 ag: activates Aedes aegypti NPYLR7 receptor; HEK293T NPYLR7/Galpha15, GCaMP6s calcium fluorescence; activation, % at 10 µM; 270,000 compounds, 0.15% hits; in the data active means activation above about 40%;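 further: 0% = vehicle and 100% = reference agonist at the receptor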
mcGAS lum: inhibitors of mouse cGAS | Q8C6L5 | recombinant cGAS, Kinase-Glo ATP depletion luminescence | inhibition, % at 12.5 µM | 160,000 compounds, 0.15% hits;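 further: 0% = negative control wells and 100% = reference inhibitor with no enzyme activity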
Target sequence (Q8C6L5 whole entry, looked up): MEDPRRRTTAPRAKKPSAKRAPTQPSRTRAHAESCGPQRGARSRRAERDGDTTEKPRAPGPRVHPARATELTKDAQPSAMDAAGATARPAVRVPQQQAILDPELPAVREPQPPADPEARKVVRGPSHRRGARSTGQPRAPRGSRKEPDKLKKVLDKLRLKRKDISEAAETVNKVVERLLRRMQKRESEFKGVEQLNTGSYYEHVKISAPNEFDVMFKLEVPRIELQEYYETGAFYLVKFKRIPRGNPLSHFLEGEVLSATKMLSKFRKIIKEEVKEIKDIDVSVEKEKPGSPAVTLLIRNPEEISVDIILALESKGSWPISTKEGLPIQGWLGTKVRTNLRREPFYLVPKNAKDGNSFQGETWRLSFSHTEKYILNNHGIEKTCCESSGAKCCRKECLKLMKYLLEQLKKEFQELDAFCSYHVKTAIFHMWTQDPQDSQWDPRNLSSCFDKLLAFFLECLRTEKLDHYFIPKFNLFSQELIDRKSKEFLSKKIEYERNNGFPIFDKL
hcGAS lum: human cGAS inhibition | recombinant h-cGAS, ATP depletion, Kinase-Glo luminescence | inhibition, % at 12.5 µM | 290,000 compounds, 0.081% hits;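 further: 0% = vehicle reaction and 100% = reaction without DNA for no activity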
An asterisk follows results filed as active; / = no result shown. Unless noted, no stated cut-off is given here; in the data, active means inhibition above about 40%; inactive means the rest.

SMILES | NPYLR7 ag | mcGAS lum | hcGAS lum
CN1CCN(Cc2c(O)ccc3c2O/C(=C\c2cc4cc(Br)ccc4o2)C3=O)CC1 | 62* | -5 | -3
CNc1cc(-c2ccc(CN3CCCCC3)cn2)c2cc[nH]c2n1 | 21 | -6 | 60*
O=C(CCn1c(=O)[nH]c2ccccc2c1=O)NCCc1ccccc1Cl | -8 | / | 0
COc1ccc(OC)c(CCNc2nc3cnc(-c4ccc5c(c4)OCO5)cc3n2C)c1 | 71* | 15 | -7
O=C(/C=C/c1ccc(O)cc1)c1ccc(O)cc1O | 2 | 14 | -10
CCC(=O)Nc1sc2c(c1-c1nc3ccccc3s1)CCN(C(C)=O)C2 | 0 | / | -5
CCN1CCC(N(C)S(=O)(=O)c2c(C)cc(C(C)(C)C)cc2C)CC1 | 2 | 1 | -1
CCOC(=O)C1=C(O)/C(=C\c2ccc(N(C)C)cc2)SC1=Nc1ccc(OC)cc1OC | 79* | 0 | 2
CCOc1ccc(/C=C2N=C(/C=C/c3ccccc3)OC/2=O)cc1 | 66* | / | -4
CCN=c1scc(C)n1N=Cc1ccc(O)c(O)c1O | -11 | / | 3
COc1ccc(-c2cnn(CCC(N)=O)c2)c(C)c1 | 47* | / | 0
CC(=O)Nc1sc2c(c1-c1nc3ccccc3s1)CCN(C(C)=O)C2 | 3 | / | 7
Cc1ccc(OC2(C(=O)NCc3sccc3C)CCNCC2)cc1 | 8 | / | -6
CCc1nnc(NC(=O)c2cc(C)no2)s1 | 12 | 46* | 16
Cc1c2ccccc2[nH]c2c1oc1cc(=O)ccc12 | 13 | / | -6
CC(C)=CCCC1(C)C=Cc2c(O)c3c(c(CC=C(C)C)c2O1)OC12C(=CCCC1C(C)(C)O[C@@]2(C/C=C(\C)C(=O)O)C(=O)O)C3=O (stereo partly specified) | / | 58* | 68*
N#CC(C(=O)COc1cc(F)ccc1F)c1nc2ccccc2s1 (stereo unspecified) | 9 | / | -9
COCCOc1ccc(NS(=O)(=O)c2cn(C)c(Cl)n2)cn1 | 99* | / | -9
Cc1oc(-c2ccccc2NS(=O)(=O)c2cccc(F)c2)nc1CNC(=O)CC(C)C | 5 | / | -5
CCOc1ccc(S(=O)(=O)N(C(=O)C2CCCCC2)c2ccc3oc(C)c(C(C)=O)c3c2)cc1 | -5 | 0 | 2
CCCc1nn2c(N)c(C=C3C=CC(=O)C=C3)c(=O)nc2s1 | -4 | / | 13
COc1ccc(-c2ccc(N)nc2)c(C)c1 | 21 | / | -2
CN(c1ccccc1)S(=O)(=O)c1cccc(NS(=O)(=O)c2cc(Cl)ccc2Cl)c1 | -10 | / | -1
CC(NC(=O)c1cc2cc(Br)ccc2[nH]1)c1ccncc1 (stereo unspecified) | -3 | 1 | 5
Cc1cnc(CN(C)C(=O)c2cc(COc3ccccc3F)[nH]n2)[nH]1 | 13 | / | -4
SMILES | NPYLR7 ag | mcGAS lum | hcGAS lum
Cc1ccc(Cc2nnc(NC3CCCC3)[nH]c2=O)cc1 | 11 | / | -5
CC1C(=O)N(c2ccc(F)cc2F)CCN1C(=O)c1cccc(F)c1 (stereo unspecified) | -1 | 72* | -4
CCNC(=O)N(CCCOC)CC(=O)N1CCc2sccc2C1COc1ccccc1OC (stereo unspecified) | 8 | -2 | -1
COc1ccccc1C(=O)N1CCN(C(C(=O)Nc2ccc(C(C)C)cc2)C2CCCC2)CC1 (stereo unspecified) | -1 | -4 | -5
COc1ccc(C2=N/C(=C\C(Cl)=C\c3ccccc3)C(=O)O2)c(Cl)c1 | 0 | / | -4
Cc1[nH]c2ccc(CNC(=O)CC3CCS(=O)(=O)C3)cc2c1C (stereo unspecified) | -3 | / | 3
COc1ccc2[nH]c(C(=O)N3CCN(c4ncnc5c4CN(Cc4ccccc4)CC5)CC3)cc2c1 | -1 | -4 | -1
Nc1nc(C(F)(F)F)nn1C(=O)c1ccc(Br)o1 | 2 | -6 | -7
CC(C)=CCc1c2c(c(O)c3c(=O)c(O)c(-c4ccccc4)oc13)C=CC(C)(C)O2 | -4 | -3 | 0
COc1ccc(-c2csc(NC(=O)CCl)n2)c(O)c1 | 6 | 60* | -3
C=CCNC(=O)Cc1ccc(NC(=O)CCC)cc1 | 10 | / | -6
C[C@@H]1OC(O[C@H]2[C@H](OC(=O)[C@]34CCC(C)(C)CC3C3=CCC5[C@@]6(C)CC[C@H](OC7O[C@@H](C)[C@H](O[C@@H]8OC[C@@H](O)[C@H](O)[C@H]8O)[C@@H](O)[C@H]7O)C(C)(C)C6CC[C@@]5(C)[C@]3(C)CC4O)OC[C@H](O)[C@H]2O)[C@H](O)[C@H](O)[C@H]1O[C@@H]1O[C@H](CO)[C@@H](O)[C@H](O)[C@H]1O (stereo partly specified) | 54* | / | -1
O=C(O)C1C2CC3C1C(=O)Oc1ccc(Br)cc1C1c4sc(=O)[nH]c4SC2C13 (stereo unspecified) | 13 | 41* | -1
CC(=O)Nc1ccc2c3c(cccc13)C(=O)N(c1ccccc1)C2=O | -1 | -5 | -6
O=C(CSc1cn(CC(=O)N2CCCCCC2)c2ccccc12)NC1CCCC1 | 42* | -6 | -6
O=C(Nc1ncccc1O)c1nc(-c2ccccc2)n2c1CCCCC2 | 11 | -13 | 66*
